Data published in the supplement of paper PMC6555819.

Experiments:
Experiment in all cases: PBM binding z-score (relative to random genomic background probes); higher = stronger binding; sequences stand for … in GC…GCGATTGACAGCGTAGAATGAAGG
[1] = system: RARb homodimer (NR concentration 270 nM)
How it was run: (§1)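 The probes on custom Agilent 4×180K protein-binding microarrays were double-stranded, with 34-nt variable regions bearing direct-repeat seeds, single-nucleotide variants, half-site ablations and random human genomic background sequences. Incubation lasted 1 h with ligand-free nuclear receptor dimers in PBS pH 7.4, 2% milk, 0.02% Triton X-100, 1 mM DTT, 0.2 mg/mL BSA and 0.4 mg/ml salmon testes DNA. Antibodies against each partner (one per run) detected bound dimers, and fluorescence scans were regression-normalized. Binding z-scores take the random background probes as reference.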

[2] = system: RARg:RXRa (NR concentration 270 nM, RXRa partner concentration 90 nM)
How it was run: as §1

[3] = system: RARg homodimer (NR concentration 270 nM)
How it was run: as §1

[4] = system: RXRa DBDmut IVT, anti-RXR (DBD mutation: RXRa K156A/R161A, NR concentration 90 nM)
How it was run: as §1

[5] = system: RXRa homodimer (NR concentration 180 nM)
How it was run: as §1

[6] = system: THRa:RXRa (NR concentration 90 nM, RXRa partner concentration 90 nM)
How it was run: as §1

[7] = system: THRa homodimer (NR concentration 90 nM)
How it was run: as §1

[8] = system: VDR homodimer (NR concentration 270 nM)
How it was run: as §1

Sequence	PBM binding z-score [1]	PBM binding z-score [2]	PBM binding z-score [3]	PBM binding z-score [4]	PBM binding z-score [5]	PBM binding z-score [6]	PBM binding z-score [7]	PBM binding z-score [8]
ATATGTAGGTTACATCCGGCTCATTCAGGCTATG	0.467	0.906	1.15	0.846	0.829	1.09	0.4	0.27
CCTGCTAGGTCAATGGTCAGTTAAAGCAGCTCGC	3.24	3.72	4.65	1.99	2.11	2.38	0.961	0.506
CCTGCTAGCTCAATGGTCAGCTAAAGCAGCTCGC	0.464	-0.547	-0.75	0.0586	-0.756	-0.535	-0.555	-0.94
TGAATGAGCTTAAAGATCAGGGAACGTGGCGTCG	-0.993	-0.123	-0.307	-1.41	0.0598	-0.475	-0.628	-0.391
GCTAGCAGGCCATTTGGGTCACTCCATGACGGGC	1.6	0.733	1.19	0.0531	0.716	1.61	0.324	0.419
CATAGCAGGCCAGGGTCACTCAAGCATTTCGCTT	3.09	3.13	2.89	0.718	3.61	3.07	1.43	1.81
CTAGAAAGGTCGGTTGAGGTGAGTATACGGATAA	2.53	2.76	2.97	1.01	2.5	4.81	1.71	1.05
CTCGAAAGGTCGTGCTCAGGTGAGAATACCAAAC	2.73	5.24	4.09	2.05	4.93	4.12	1.14	0.913
CGAACTAGATCATCCAGGACAGTGAATACATTGA	0.254	0.0804	0.347	0.701	-0.151	1.13	1.14	0.494
GCGCCTGGGGCAAAGCAGGTTACCATAAGGTTGG	0.951	0.319	0.493	-0.424	0.237	2.96	-0.193	-0.387
TAGCCTAGGTCATGCGTGCCAGTATAGTGTCGGC	3.14	3.78	3.75	0.805	2.85	2.96	1.22	0.552
CCTACTGGGCCATCCGGTCATTGATATCAACGTT	1.9	0.787	1.34	-0.598	0.106	0.75	0.677	0.0499
AGTCAAAGTTCACTACGTAACGTAAGATTCAGCT	3.36	4.55	5.09	4	3.76	1.4	-0.394	3.71
TAGCCTAGGTCATCCAGGGGCCAGTATAGAAAGC	3.71	6.41	5.07	0.731	2.94	3.55	0.878	0.913
ATCTCTAGGTAAAGTTCCGTGAAAGATCGATAGA	-0.0472	0.28	0.381	0.35	0.0302	0.529	0.224	0.431
GCGACTGGGGCAAAGCAGGTTACAATAAGGTTGG	1.15	0.682	0.779	-0.0572	0.668	3.11	0.0569	-0.351
ATAGAAAGGTCGACGAGGTGAGTATACACCGTTT	2.88	3.98	3.86	1.03	4.18	3.62	0.52	1.1
TCAGACAGGTGAAGTTAACTCAGGTACGCAGTCG	0.596	0.588	0.629	1.33	0.838	1.55	0.285	0.404
TCGAGTAGGTTAGTCGGGGCATTCCGCCAACATA	0.291	-0.0295	-0.243	0.165	0.00868	1.05	-0.473	-0.0294
TCTTGTAGATCAAGCAGGTTAAGTAAGCCTGAGT	0.0988	-0.201	-0.463	0.439	0.0943	0.33	-0.503	-0.0277
CCTACTGGGCCAAGGTGATTGATCAGTCAAAGCA	-0.085	-0.199	-0.0733	-1.43	-0.57	0.355	-0.015	-0.782
ATCTCTAGGTAAAAGTTAAGTGAATCCCGAGGAT	-0.425	0.121	0.586	-0.231	0.0332	0.344	-0.106	0.265
CCGACTGGGTCAAGGTTACCATAACGCACAGCCA	3.15	3.98	4.05	0.852	3.59	2.83	1.51	1.02
ATATGTAGGTTACATCCGGGTTATTCAGGCTATG	1.32	1.65	1.4	1.14	1.84	2.18	1.08	0.79
TTACCAAGGTGAAGGTCGTTAATCCCTCTGTAGA	1.62	1.07	0.814	-0.0664	1.54	2.22	0.878	0.939
CCTTACGGGTCACGAGGTTATAGCGCGACGAGCG	3.63	5.98	5.29	1.62	6.87	3.59	1.07	1.9
TGTCAAAGTTCAAAGGTAATGTAAGTATCCACAC	3.63	5.97	5.84	4.44	6.5	3.15	-0.177	3.96
CCTATTAGTTGACCATAAGGGCAAGCGAAGCTCG	1.9	0.986	1.05	0.414	0.645	1.75	1.08	0.847
GCGACTCGGGCATCAGCAGGTTACCATAACTTAA	0.226	0.257	0.0755	-0.281	0.133	0.266	-0.36	-0.501
